From PubChem BioAssay AID434958 (Southern Research Specialized Biocontainment Screening …, 2010)
Among all 1,200 compounds or so, about 400 (33%) were called active. No rule for the calls is given here. The list is a sample of the results. Entries with a potency or affinity are not part of this list.

Assay: mammalian cell cytotoxicity, dose response, cytotoxicity control (AID 434958);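 also: cells exposed to compound for 72 hours before readout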
Conditions: cytotoxicity counter-screen; series mostly up to 40 µM; viability: at the top concentration

SMILES | viability
COc1ccc(NC(=O)c2cc(C)nc3ccccc23)c(OC)c1 | 96.7% (inactive)
Cc1cc(C)c(C)c(S(=O)(=O)N2C(=S)NC(=O)C2CC(C)C)c1C (stereo unspecified) | 90.3% (inactive)
CC(=O)c1ccc(OC(=O)N(c2ccccc2)c2ccccc2)cc1 | 95.2% (inactive)
CN(C)C1=C(Cl)C(=O)N(c2ccc(Cl)c(Cl)c2)C1=O | 96.3% (inactive)
CCCCOc1ccccc1NC(=O)c1ccco1 | 87.3% (inactive)
O=c1c2c3n(c(=S)nc2[nH]n1-c1ccccc1)CCCCC3 | 96.8% (inactive)
Cc1cc(/C=N/NC(=O)CC#N)c(C)n1-c1ccc([N+](=O)[O-])cc1 | 90.9% (inactive)
CCN(CC(=O)Nc1ccc2c(c1)OCCO2)C(=O)c1ccc([N+](=O)[O-])s1 | 98% (inactive)
COc1ccc(N2C(=O)NC(=O)/C(=C\c3ccc([N+](=O)[O-])s3)C2=O)cc1 | 93.5% (inactive)
COc1ccc(NCC(=O)N/N=C/C(C)c2ccccc2)cc1 (stereo unspecified) | 104% (inactive)
CCCc1cc(C(=O)OCC(=O)N2CCN(c3ccc(OC)cc3)CC2)sc1C | 92% (inactive)
COc1cc(C(=O)NNC(=O)c2cc(-c3ccccc3)n[nH]2)cc(OC)c1C | 88.9% (inactive)
COc1ccc(C2c3c(C)nn(-c4ccccc4)c3NC(=O)N2c2ccccc2)cc1 (stereo unspecified) | 94% (inactive)
CCOC(=O)C1CSC(CC(=O)Nc2ccc(Cl)c(Cl)c2)C(=O)N1 (stereo unspecified) | 102% (inactive)
CCOC(=O)C1CCN(c2ccc(C(N)=O)cc2[N+](=O)[O-])CC1 | 96.3% (inactive)
CCCCC(=O)NC(=S)Nc1ccc(NC(=O)C(C)C)c(OC)c1 | 97.8% (inactive)
O=C1C(Cl)=C(N2CCCCCC2)C(=O)N1c1ccc(Br)cc1 | 96.8% (inactive)
CCOCC(=O)Nc1cc(C(F)(F)F)ccc1Oc1cccc(Br)c1 | 84.7% (inactive)
COc1cc(OC)c(C(=O)Nc2cccc3ccccc23)cc1OC | 100% (inactive)
C/C(=N\OCC(=O)Nc1nc2ccccc2s1)c1ccccc1 | 82.3% (inactive)
CCCCNC(=O)c1onc(CSc2ccc(OC)cc2)c1C(=O)O | 96.6% (inactive)
COC(=O)c1c(NC(=O)C2c3ccccc3Oc3ccccc32)sc(C)c1C | 83.2% (inactive)
COc1ccc(Cl)cc1NC(=O)C/C(C)=N/NC(=O)CC#N | 94.8% (inactive)
COc1ccc(OC)c(NC(=O)c2ccccc2SC)c1 | 102% (inactive)

SMILES | viability
O=C(CCSc1ccccc1)Nc1nc2c(s1)CCCC2 | 110% (inactive)
CCOC(=O)C(=CNc1ccc2c(c1)c1ccccc1n2CC)C(=O)OCC | 92.9% (inactive)
Cc1cc(C)cc(SCc2noc(C(=O)NC(C)C)c2C(=O)O)c1 | 93.7% (inactive)
COc1ccccc1C(=O)Nc1ccc2c3c(cccc13)CC2 | 92.7% (inactive)
CCOC(=O)CNC(=O)/C(=C\c1ccc(F)cc1)NC(=O)c1ccccc1 | 89.3% (inactive)
CC(/C=N/NC(=O)c1cc(C(C)(C)C)[nH]n1)=C\c1ccccc1 | 88.1% (inactive)
C/C(CC(=O)NCc1ccco1)=N\NC(=O)CC#N | 87% (inactive)
COc1ccc(/C(O)=C/C(=O)C(=O)NNC(=O)C(O)(c2ccccc2)c2ccccc2)cc1 | 111% (inactive)
CCOC(=O)c1cc(-c2ccccc2)sc1NC(=O)C(C)N1C(=O)NC(C)(c2ccc(Cl)cc2)C1=O (stereo unspecified) | 82.2% (inactive)
Cc1ccc(C)c(CSc2nnc(C)c(=O)n2N)c1 | 92.7% (inactive)
O=C(/C=C/c1cc(Br)ccc1F)OCC(=O)N1CCCC1 | 109% (inactive)
CCc1cc(C(=O)O)c(NC(=O)/C=C/c2ccc(OC)cc2)s1 | 95.8% (inactive)
CC(C)Oc1ccc(N2CC(C(=O)Nc3ccccc3F)CC2=O)cc1 (stereo unspecified) | 94.2% (inactive)
CSc1nnc(-c2ccc(NC(N)=S)cc2)o1 | 98.6% (inactive)
Cc1ccc(S(=O)(=O)N[C@H](C(=O)OCn2nnc3ccccc3c2=O)C(C)C)cc1 | 84.8% (inactive)
O=C(CNC(=O)c1ccc(Br)cc1)NCC(=O)OCc1ccc(Cl)cc1 | 100% (inactive)
O=C(CSC1CS(=O)(=O)c2cc([N+](=O)[O-])ccc21)NNC(=O)c1ccccc1 (stereo unspecified) | 91.9% (inactive)
O=C1O/C(=C/c2ccccc2)N=C1c1ccccc1 | 96% (inactive)
NNC(=S)Nc1ccc(C(F)(F)F)cc1Cl | 100% (inactive)
CCCOc1ccc(C2Nc3cccc4cccc(c34)N2)cc1 | 102% (inactive)
Cc1cccc(NC(=O)c2cc3ccccc3c(=O)o2)n1 | 87.8% (inactive)
O=C(CCSc1nnc(-c2ccncc2)o1)Nc1ccccc1Cl | 105% (inactive)
COc1ccccc1/C=N/NC(=S)Nc1cccnc1 | 99.7% (inactive)
O=C(CSc1ncn[nH]1)Nc1cccc2ccccc12 | 97.2% (inactive)

SMILES | viability
COc1cccc(/C=N/NC(N)=S)c1OS(=O)(=O)c1ccccc1 | 97.5% (inactive)
COc1cccc(/C=N/Nc2nc(N3CCCC3)nc(N3CCCC3)n2)c1O | 111% (inactive)
Cc1ccc(N=Cc2c(O)ccc3ccccc23)cc1F | 80.5% (inactive)
COC(=O)c1ccccc1NC(=O)CSCC(=O)Nc1ccc(F)cc1 | 95.4% (inactive)
CONC(=O)c1cc(OCC(F)(F)F)ccc1OCC(F)(F)F | 111% (inactive)
COC(=O)c1cccc(NC(=S)NCCC2=CCCCC2)c1 | 86.8% (inactive)
O=C(NCC1COc2ccccc2O1)C1CCC(CNc2c(N3CCCCC3)c(=O)c2=O)CC1 (stereo unspecified) | 104% (inactive)
Cc1ccc(-n2ncc(-c3nnc(SCC(=O)NC4CCCC4)o3)c2N)cc1C | 91.1% (inactive)
COc1cc(C(F)(F)F)nc2ccc(C#CCOC(=O)Nc3ccccc3)cc12 | 81.5% (inactive)
O=C(CN1CCC(O)(c2ccc3c(c2)OCO3)CC1)OC1CCCCC1 | 94.6% (inactive)
COc1ccc(C(=O)Nc2nc3ccc(OC)cc3s2)cc1 | 96.8% (inactive)
COc1ccc2nc(NC(=O)c3ccc(Br)s3)sc2c1 | 93.6% (inactive)
O=C(COC(=O)c1ccc([N+](=O)[O-])s1)NCc1ccc(F)cc1 | 95.4% (inactive)
CCOc1ccc(NC(=S)Nc2cccnc2)cc1 | 90.6% (inactive)
Cc1c(C(=O)Nc2cccnc2)oc2ccc(Br)cc12 | 85.6% (inactive)
COc1cc(NC(=O)C2CCCCC2)c(OC)cc1NC(=O)CN1CCCCC1 | 85.1% (inactive)
Cc1nnc(SCc2ccc(C(=O)Nc3cc(Cl)ccc3C)cc2)s1 | 110% (inactive)
Cc1ccc(S(=O)(=O)NCCCCCC(=O)Nc2nccs2)cc1 | 83.2% (inactive)
COc1ccc(C(=O)Nc2ccc(C(=O)OCC(=O)c3ccccc3)cc2)cc1 | 82.4% (inactive)
CCc1ccc2nc(/N=C(\N)NC(=O)c3ccccc3)nc(C)c2c1 | 91% (inactive)
O=S1(=O)CCO[C@H]2Cc3ccccc3[C@H]2N1Cc1ccc(Cl)cc1 | 93.3% (inactive)
Cc1ccc(SCCNC(=O)c2ccc(C)c([N+](=O)[O-])c2)cc1 | 94.3% (inactive)
Cc1ccc(NC(=O)O/N=C/c2c(C)nn(C(C)(C)C)c2C)cc1Cl | 112% (inactive)
